hcDAF-12 act: H. contortus DAF-12 nuclear receptor activators, primary screen, cell-based, luminescence, HEK293, lit1-tk-luc reporter | HEK293 hcDAF-12 lit1-tk-luc reporter; 0% DMSO, 100% Δ7-dafachronic acid | activation, % at 6.8 µM | actives 1.4% (n = 370,000) | AID 652067, 2013;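 active = activation above the mean of all tested compounds plus 3 SD, cut at about 5.5% in these data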
hgDAF12 agonist: H. glycines DAF-12 receptor agonists, primary screen, cell-based, luminescence, HEK293, GAL4 fusion, UAS-luciferase; HEK293 GAL4-hgDAF12 UAS-luciferase reporter, agonist luminescence; normalized to butyrate control; activation, % at 6.8 µM; actives 1.8% (n = 370,000); Nuclear hormone receptor DAF-12 (Heterodera glycines), GAL4 fusion;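 active = activation above a cutoff set at the mean of all screened compounds plus 3 SD, cut at about 10% in these data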
ssDAF-12 act: S. stercoralis DAF-12 nuclear receptor activators, primary screen, cell-based, luminescence, HEK293, GRIP1 co-expression, lit1-tk-luc; HEK293 ssDAF-12/GRIP1 lit1-tk-luc reporter; % of 3 µM dafachronic acid response; Nuclear hormone receptor DAF-12 (Strongyloides stercoralis); AID 652126, 2013; activation, % at 6.8 µM; actives 1% (n = 370,000);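 active = activation above the mean over all tested compounds plus 3 SD, cut at about 0.9% in these data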
DAX1 inh-1: DAX1 (NR0B1) inhibitors on StAR promoter, primary screen, cell-based, luminescence, SF-1 (NR5A1), full-length DAX-1. AID 652010, 2013. inhibition, % at 6.8 µM. HEK293T StAR-luciferase reporter, SF-1/DAX-1 repression relief. actives 1.1% (n = 370,000);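 active = inhibition above the mean over all tested compounds plus 3 SD, cut at about 3.6% in these data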;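 also: higher inhibition means more luminescence from relief of DAX-1 repression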
SMARCA2 act: SMARCA2 (BRM) function activators, primary screen, cell-based, luminescence, high throughput | MG213 cells, MMTV-luciferase reporter, dexamethasone, overnight | activation, % at 9.1 µM | actives 1% (n = 370,000); in the data active = activation above about 7.8%
DAX1 inh-2: DAX1 (NR0B1) inhibitors, primary screen, cell-based, HEK293, Gal4-DAX1, luciferase luminescence; Nuclear receptor subfamily 0 group B member 1 (Homo sapiens), P51843; HEK293 Gal4-DAX1 luciferase reporter; inhibition, % at 6.75 µM; actives 0.99% (n = 340,000); AID 504766, 2011;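 active = inhibition above the mean over all tested compounds plus 3 SD, cut at about 4.2% in these data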;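 also: inhibition shows as a rise in luminescence from relieved DAX1 repression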
Target sequence (P51843 207-470 limits assumed): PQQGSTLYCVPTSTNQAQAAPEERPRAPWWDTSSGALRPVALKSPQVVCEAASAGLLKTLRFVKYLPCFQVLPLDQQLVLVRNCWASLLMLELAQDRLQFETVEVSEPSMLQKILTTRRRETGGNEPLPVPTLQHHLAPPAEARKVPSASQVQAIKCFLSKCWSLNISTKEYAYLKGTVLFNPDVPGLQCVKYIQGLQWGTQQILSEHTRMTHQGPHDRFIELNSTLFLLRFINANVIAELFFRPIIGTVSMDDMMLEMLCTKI
Numbers stand for hits; n = inactive; x = not tested or not shown. Sampled rows, rich in hits. Any-hit rate of the full collection: about 4.8%.

SMILES	hcDAF-12 act	hgDAF12 agonist	ssDAF-12 act	DAX1 inh-1	SMARCA2 act	DAX1 inh-2
CSc1nc2ccc(S(=O)(=O)N3CCOCC3)cc2s1	5.8	n	n	n	n	n
CC(=O)CCc1c(C)c2cccc(C)c2[nH]c1=O	n	n	n	n	n	n
COc1ccc(NC(=O)CSc2nc(N)c(NC(=O)c3ccccc3F)c(=O)[nH]2)cc1	n	n	n	n	n	n
O=C(N1CCC(n2nc(-c3ccccc3)oc2=O)CC1)C1(c2ccc(Cl)cc2)CC1	x	x	x	x	x	n
CCCCN1C(=O)C(O)=C(C(C)=O)C1c1ccccc1[N+](=O)[O-] (stereo not given)	n	n	0.9	n	n	n
COc1ccc(-c2nc3c4ccccc4ccn3c2Cc2ccccc2C(F)(F)F)cc1OC	n	n	n	n	n	x
CC(=O)Nc1ccc(NC(=O)COC(=O)C2(c3ccc(Cl)cc3)CCCC2)cc1	n	n	n	n	n	n
CCc1sc(C(=O)NCc2ccco2)cc1Br	n	n	n	n	n	n
Cc1ccsc1/C=N/n1c(-c2ccccn2)n[nH]c1=S	5.7	n	n	n	n	n
COc1ccc(Cl)cc1NC(=O)Nc1ccc(Br)cn1	6.0	n	n	n	n	n
O=C(Nc1ccccc1N1CCOCC1)c1ccc(N2CCOCC2)c([N+](=O)[O-])c1	n	n	n	n	n	n
COc1ccc(CCNC(=O)C2CCCN(c3nn4c(=O)cc(C)nc4s3)C2)cc1OC (stereo not given)	n	n	n	n	n	n
CC(C)C(=O)Nc1cccc(-c2cn3ccsc3n2)c1	n	n	n	n	n	n
CCCN1CCN(CCCNC(=O)c2cc3c(=O)[nH]c4ccc(C)cc4c3s2)CC1	n	n	n	n	n	6.4
CCC(=O)N1c2ccccc2-c2nnc(SC)nc2OC1c1ccc(OC)c(OC)c1 (stereo not given)	n	n	n	n	n	n
COc1ccc(OC)c(/C=C2\SC(=S)N(NS(=O)(=O)c3ccc(C)cc3)C2=O)c1	n	n	n	n	n	n
O=[N+]([O-])c1ccc2[nH]c(=S)sc2c1	n	n	2.2	n	n	n
Cc1ccc(NC2SC(=O)N(CC(=O)O)C2=O)cc1 (stereo not given)	n	n	1.2	n	n	n
Cc1ccc(-n2nc(C)c3c(C(=O)OCC(=O)N(C)C4CCS(=O)(=O)C4)cc(-c4ccccc4)nc32)cc1 (stereo not given)	6.2	n	n	n	n	n
Cc1c(C(=O)Nc2c(F)cccc2F)sc2ncnc(N3CCN(c4ccccc4)CC3)c12	n	n	n	n	n	n
COc1ccc(CNC(=O)c2ccc(CS(=O)(=O)c3ccc(Br)cc3)o2)cc1	n	n	n	n	n	6.2
CN(CC(=O)Nc1ccccc1Cl)C(=O)c1cc(=O)[nH]c2ccccc12	n	n	n	n	n	n
CC1=C/C(=N\N=C2\NC(=O)C(CC(=O)Nc3ccccc3)S2)CC(C)(C)C1 (stereo not given)	n	n	n	n	n	n
O=C(Cc1ccc2cccnc2c1)c1ccc(O)cc1O	n	11	n	n	n	n
CCNC(=O)c1ccc(NC(=O)CC2SC(N3CCCC3)=NC2=O)cc1 (stereo not given)	n	n	1.1	n	n	n
SMILES	hcDAF-12 act	hgDAF12 agonist	ssDAF-12 act	DAX1 inh-1	SMARCA2 act	DAX1 inh-2
O=C(Cc1c(F)cccc1Cl)NC1CCN(Cc2ccccc2)CC1	n	n	n	n	n	n
COc1ccccc1N(C)S(=O)(=O)c1ccc(Cl)c(C(=O)Nc2cccc(C)n2)c1	n	n	n	n	n	n
COc1ccc(Oc2nc(-c3ccccc3)ncc2C(=O)O)cc1	n	n	n	n	n	n
Cc1cc(NS(=O)(=O)c2ccc(NC(=O)CSc3nnc(-c4ccncc4)n3-c3ccccc3)cc2)nc(C)n1	n	n	n	n	n	x
Clc1ccc(-c2nnc(NC3=NCCCCC3)o2)cc1	6.1	n	n	n	n	n
Cc1cc(Br)c2nc(-c3ccc(F)cc3)c(Cc3cccc(Cl)c3)n2c1	n	n	1.3	n	n	x
O=C(O)c1ccc(Nc2nc(-c3ccc([N+](=O)[O-])cc3)nc3ccccc23)cc1	5.6	n	n	n	n	n
CCc1ccc(N(CC(=O)Nc2ccccc2C(=O)N2CCOCC2)S(C)(=O)=O)cc1	n	n	1.5	n	n	n
CC(C)N(Cc1nc(-c2ccccc2)no1)C(=O)CCCN1C(=O)c2ccccc2C1=O	n	n	n	n	n	n
O=C(Nn1c(-c2ccc(Br)cc2)nc2ccccc2c1=O)c1ccncc1	n	13	n	n	n	n
Cn1cc(CCOCc2ccccn2)c2ccccc21	n	n	n	3.6	n	x
COC(=O)C(C)N1C(=O)S/C(=C\c2cc(C)n(-c3ccccn3)c2C)C1=O (stereo not given)	n	11	n	n	n	n
Cc1ccc(N2CC(C(=O)Nc3ccc(S(=O)(=O)Nc4nccc(C)n4)cc3)CC2=O)cc1 (stereo not given)	n	n	n	n	n	n
CCC(=O)N1CCCC(C(=O)Nc2nc3ccccc3n2C)CC1 (stereo not given)	n	n	n	n	n	x
O=C(CCCC(=O)c1ccc(O)cc1)c1ccc(O)cc1	n	11	n	n	n	n
NC(=O)CSc1nnc(COc2cccc3ccccc23)o1	n	n	n	n	n	n
CC(C)NC(=O)c1cc2c(-c3ccc(Cl)cc3)nn(C)c2s1	n	n	n	n	n	4.4
CCOC(=O)NC(=O)C(=CNc1ccc(C)cc1)C(=O)NC(=O)OCC	6.5	n	n	n	n	n
CCOc1cc(CNc2ccc3c(c2)CCC3)ccc1O	n	n	1.2	n	n	n
Cc1cc(-c2ccccc2)n2nc(N)nc2n1	n	n	n	n	n	n
Cc1ccc(S(=O)(=O)SC/C=C/CSS(=O)(=O)c2ccc(C)cc2)cc1	n	n	n	n	n	5.5
O=C(CNC(=O)OCc1ccccc1)NC1CCCCCC1	n	n	n	n	n	n
Cc1ccc(NC(=O)CCC(=O)Nc2ccc(C)cc2)cc1	n	n	n	n	n	n
C=C1C(=O)[C@]23C[C@H]1CC[C@H]2[C@]1(C)[C@@H](OC(C)=O)CC[C@@](C)(C(=O)O)[C@H]1C[C@@H]3OC(C)=O	n	n	n	n	7.9	x
Cc1cc(C)c2cc(C(=O)Nc3ccc(C)c(F)c3)[nH]c2c1	n	n	n	n	n	n
CCCc1ccc(-c2cc(C(=O)NN3CCOCC3)c3ccccc3n2)cc1	n	n	n	n	n	n
CC/C(C)=N/Nc1nc(-c2cc3cccc(OC)c3oc2=O)cs1	n	12	n	n	n	x
Cc1nc2ccc(F)cc2cc1C(=O)NCC1CCCO1 (stereo not given)	5.8	n	n	n	n	n
COc1ccccc1N(CC(N)=O)S(=O)(=O)c1ccc(C)cc1	n	n	1.1	n	n	n
CC(C)[C@H](NC(=O)N1c2ccccc2NC(=O)[C@@H]1C(C)C)C(=O)N[C@@H](C(=O)O)c1ccccc1	n	n	n	n	n	4.5

High-throughput results deposited in PubChem by The Scripps Research Institute Molecular Screening Center.
